Shown are actives, neighbours in structure and some others; about 5.9% of the full set was active somewhere.
FBPA coupling cs: coupling enzyme interference in Giardia aldolase counter-screen; coupling enzyme system counterscreen, AmpLite Red fluorescence; activity change, negative = inhibition, % at 58.2 µM, hits read low; 0.67% of 290,000 active; AID 2472; in the data active = activity change below about -30%
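Compounds tested against the coupling enzymes alone at 57.5 uM final; readout was AmpLite Red fluorescence (525/598 nm) after 20 min at RT.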
GALK inh: galactokinase (human) inhibition. P51570. Purified GALK, Kinase-Glo residual ATP luminescence. Potency, µM (series often up to 57.5 µM), actives largely listed as inhibitors. 0.007% of 270,000 active
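The enzyme phosphorylates galactose (100 uM) using ATP (35 uM); inhibition is detected as higher residual ATP, quantified by bioluminescence after 1 h reaction at room temperature, pH 8.0.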
Gal4-VP16 FLuc: counter-screen for ROR gamma inhibitors: Gal4-VP16 reporter. Drosophila S2 Gal4-VP16 UAS-luciferase, luminescence, 20 h. Potency, µM (top dose mostly 53.6 µM), actives largely listed as inhibitors. 3.5% of 310,000 active. AID 2546;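 also: Gal4-VP16 expression switched on by copper sulfate through the metallothionein promoter; nearly all actives have a fitted effect of over 50% in size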
TrxR1 substrate: substrates of rat thioredoxin reductase 1; O89049; 0.01% of 390,000 active; AID 588456; purified TrxR1 substrate turnover, NADPH consumption readout; Potency, µM (highest dose often 114 µM); also: nearly all actives have a fitted effect of over 50% in size
Target sequence (O89049 whole entry, looked up): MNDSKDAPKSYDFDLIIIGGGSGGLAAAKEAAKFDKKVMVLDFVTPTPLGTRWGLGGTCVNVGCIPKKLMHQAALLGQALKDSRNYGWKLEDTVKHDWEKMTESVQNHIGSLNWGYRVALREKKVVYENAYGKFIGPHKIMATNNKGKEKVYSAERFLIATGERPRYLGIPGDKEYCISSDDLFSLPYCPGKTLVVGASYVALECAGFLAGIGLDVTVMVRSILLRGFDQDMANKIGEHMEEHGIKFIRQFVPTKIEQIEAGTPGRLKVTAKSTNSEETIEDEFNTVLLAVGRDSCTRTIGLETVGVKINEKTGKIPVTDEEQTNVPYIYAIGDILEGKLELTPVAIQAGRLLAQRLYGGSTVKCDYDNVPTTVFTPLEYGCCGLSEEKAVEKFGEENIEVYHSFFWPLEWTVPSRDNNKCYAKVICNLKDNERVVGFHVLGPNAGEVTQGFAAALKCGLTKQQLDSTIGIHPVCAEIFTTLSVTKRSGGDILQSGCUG
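Rat TrxR1, dispensed at 90 nM, was prereduced with 400 uM NADPH (final) for 5 min at ~22 deg C, then incubated with compound 15 min before 400 uM selenite. A first-read NADPH fluorescence drop versus no-compound background flagged substrates.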
RORg inh: blocks mouse ROR gamma transcriptional activity; P51450; Drosophila S2 Gal4-RORgamma UAS-luciferase reporter, 20 h; Potency, µM (titrated, usually from 53.6 µM), most hits filed as inhibitors; 5.4% of 310,000 active; AID 2551; also: nearly all actives have a fitted effect of over 60% in size
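Compounds are pin-transferred onto Drosophila Schneider cells expressing a copper-inducible Gal4–ROR gamma transactivation domain fusion. After 1 hr, copper sulfate is added to 700 uM final; luciferase is read 20 hr later.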
TrxR1 inh: rat TrxR1 inhibition; 1% of 390,000 active; Potency, µM (top dose mostly 114 µM), most hits filed as inhibitors; recombinant rTrxR1, NADPH fluorescence consumption, selenite substrate; AID 588453; also: nearly all actives have a fitted effect of over 65% in size
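Rat TrxR1 (90 nM in the dispensed reagent) was pre-reduced with 400 uM NADPH for 5 min at room temperature, then incubated with compound for 15 min. After 400 uM selenite was added, NADPH fluorescence (Ex 340/Em 450 nm) was followed for 8 min.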
Numbers stand for hits; i = inactive; ? = inconclusive; nt = not tested or not shown; [ ] = remark or other dose. Unless noted, calls follow the shape of the dose curve; as a rule, active = well fitted curve in the direction sought with a large enough effect; inconclusive = small, poorly fitted or top-dose-only effect, or another doubt; inactive = no such curve, though single readings can be large; an effect the other way counts as inactive or inconclusive.

SMILES	FBPA coupling cs	GALK inh	Gal4-VP16 FLuc	TrxR1 substrate	RORg inh	TrxR1 inh
CN(CC(=O)Nc1ccc(N2CCOCC2)cc1)CC(=O)Nc1ccc(C(F)(F)F)cc1	i	i	i[10 µM]	i	?	i
CCCCNC(=O)c1nn(-c2ccc(CC)cc2)nc1CO	nt	nt	nt	i	nt	i
COC(=O)c1ccc(C(=O)NC(=S)Nc2nc3c(s2)CCCC3)cc1	i	i	7.1µM	i	2.2µM	i
CC(=O)O[C@H]1CC(C)(C)C(=C=C/C(C)=C/C=C/C(C)=C/C=C/C=C(C)/C=C/C=C(\C)C(=O)C[C@@]23O[C@]2(C)C[C@@H](O)CC3(C)C)[C@](C)(O)C1	i	i	i	i	i	35µM
CCCCn1c(NC(C)CC)nc2c1c(=O)[nH]c(=O)n2C (stereo not given)	i	i	i	i	i	i
O=S(=O)(NC1CCCCC1NS(=O)(=O)c1ccc(F)cc1)c1ccc(F)cc1 (stereo not given)	i	i	i	i	i	i
Cc1ccc2ccccc2n1	nt	nt	nt	i	nt	i
O=C(Nc1nc(N2C(=O)c3ccccc3C2=O)n(-c2ccccc2)n1)c1ccc(F)cc1	i	i	?	i	10µM	i
CCc1nc2sc3ccccc3c(=O)c2c(=O)n1Cc1ccco1	i	i	i	i	i	14µM
N#Cc1cn(CC(=O)O)c2ccccc12	i	i	i	i	i	i
Cc1ccc(CSc2nnc(SCC(=O)N/N=C/c3c[nH]c4ccccc34)s2)cc1	i	i	?	i	i	i
CCOc1ccc(/C=N/NC(=O)c2csc(C)c2C)c(OCC)c1	i	nt	i	i	13µM	i
CCC(C)(C)n1nnnc1C(c1cc2cccc(C)c2[nH]c1=O)N1CCCC1 (stereo not given)	i	i	?	i	i	?
CCn1nnc(NC(=O)CSc2ccc(Cl)cc2)n1	i	i	i	i	i	i
O=C(O)c1ccc2c(c1)C(=O)N([C@@H](Cc1ccc(O)cc1)C(=O)O)C2=O	i	nt	6.3µM	nt	2µM	nt
CCN(CC(=O)NC1CCS(=O)(=O)C1)Cc1nc2c(Br)cc(Br)cc2c(=O)[nH]1 (stereo not given)	i	i	i	i	i	i
COc1cccc(NC(=S)NC(=O)c2cncc(Br)c2)c1	nt	nt	nt	i	nt	?
C(=N\Nc1nc2ccccc2s1)/c1ccccn1	i	i	i	i	0.1µM	i
Cc1ccc(C)n1-c1ccc(C(=O)NCc2ccncc2)cc1	i	i	i	i	i	45µM
Cc1cc(N/N=C/c2c(O)ccc3ccccc23)nc(-c2ccccc2O)n1	i	i	4µM	i	7.1µM	i
COc1ccccc1/C=C/C(=O)OCC(=O)NCc1ccco1	i	i	i	i	i	?
N#CCCn1c(=S)[nH]c2ccccc21	i	i	i	i	i	i
O=C(CCc1nc2ccccc2c(=O)[nH]1)N1CCN(S(=O)(=O)c2ccc(F)cc2)CC1	nt	nt	nt	i	nt	i
CC(=O)c1ccc(NC(=O)c2ccc(COc3ccccc3[N+](=O)[O-])o2)cc1	i	i	i	i	?	i
Cc1c(Cl)cccc1NC(=S)NCC1COc2ccccc2O1 (stereo not given)	i	i	?	i	6.3µM	i
SMILES	FBPA coupling cs	GALK inh	Gal4-VP16 FLuc	TrxR1 substrate	RORg inh	TrxR1 inh
CCN(CC)S(=O)(=O)c1cccc(C(=O)N2CCCc3ccccc32)c1	i	i	i	i	i	i
CN1CCN(S(=O)(=O)c2ccc(NC(=S)NC(=O)c3ccc(Cl)cc3)cc2)CC1	i	i	?	i	3.2µM	i
O=C(Nc1ncccn1)c1ccc([N+](=O)[O-])o1	i	i	?	i	14µM	i
COC(=O)c1c(N)n(-c2ccc(N3CCOCC3)cc2)c2nc3ccccc3nc12	i	i	i	nt	?	nt
O=C(Nc1ccc(N2CCCC2)cc1)C(Cl)c1ccccc1 (stereo not given)	i	i	i	i	i	16µM
CC(=O)Nc1ccc(S(=O)(=O)NC2=NCN(c3cccc([N+](=O)[O-])c3)CN2)cc1	i	i	i	i	i	i
Cc1ccc(C(=O)N/N=C\c2ccc[nH]2)cn1	i	i	i	i	?	i
O=c1c2cccnc2[nH]c(=S)n1CCCN1CCN(c2ccccc2F)CC1	i	i	i	i	2.2µM	i
S=c1[nH]nc(-c2cccnc2)n1/N=C/c1cccs1	i	i	i	i	?	i

Source: PubChem BioAssay
